Test results reported in PubChem BioAssay (Tox21).
Where “and” joins values, the source holds several entries; their conditions need not be identical. Identical values can stand only once. Results filed as inconclusive are left out. Some structures have more than one record in an assay (separate samples or runs), and their calls can disagree. Calls of active or inactive are those of the source. Calls follow the shape of the dose curve; as a rule, active = well fitted inhibition curve with a large enough effect in the repeat runs; inconclusive = weak or mixed curves; inactive = no such curve, though single readings can be large or run the other way.

Molecular target: Cytochrome P450 2C19 (Homo sapiens) (UniProt P33261)
Assay: Cytochrome P450 Family 2 Subfamily C Member 19 (CYP2C19) small molecule antagonists: luciferase reporter qHTS assay (AID 1671197); also: nearly all actives have a fitted effect of over 65% in size
Conditions: P450-Glo CYP2C19 enzyme, luciferin luminescence, 1 h; series mostly up to 115 µM
How it was run: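 CYP2C19 P450-Glo, 1536-well qHTS. Cpd + enzyme/proluciferin substrate 10 min RT; + NADPH regen, 37C 1 h; stop with luciferin detection reagent, 20 min RT, luminescence (RLU). Pos ctrl ketoconazole.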
Potency is read from the fitted curve at half-maximal effect.

Chain of Cytochrome P450 2C19 (Homo sapiens) (P33261 whole entry, looked up): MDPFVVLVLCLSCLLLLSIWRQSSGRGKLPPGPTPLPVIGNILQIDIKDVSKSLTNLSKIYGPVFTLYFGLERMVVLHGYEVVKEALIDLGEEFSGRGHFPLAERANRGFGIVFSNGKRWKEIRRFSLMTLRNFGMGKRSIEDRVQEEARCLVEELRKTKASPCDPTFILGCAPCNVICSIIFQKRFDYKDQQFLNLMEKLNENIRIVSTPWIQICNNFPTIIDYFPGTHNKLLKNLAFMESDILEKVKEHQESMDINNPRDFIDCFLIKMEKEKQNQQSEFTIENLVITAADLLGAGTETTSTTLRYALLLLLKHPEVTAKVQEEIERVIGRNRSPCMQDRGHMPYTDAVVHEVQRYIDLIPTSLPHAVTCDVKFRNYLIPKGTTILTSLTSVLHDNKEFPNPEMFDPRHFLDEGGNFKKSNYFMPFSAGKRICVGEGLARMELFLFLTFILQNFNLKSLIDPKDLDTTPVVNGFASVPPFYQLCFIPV

Structure (SMILES) | Potency
Cc1ccc2ccccc2c1 | inactive
C=CCOC(C)=O | 70 µM (active)
O=C1NCN(c2ccccc2)C12CCN(CCCOc1ccc(F)cc1)CC2 | inactive
OCCCBr | 3.99 µM (active)
CCOc1nc(F)cc2nc(S(=O)(=O)Nc3c(Cl)cccc3Cl)nn12 | inactive
Cl/C=C\Cl | inactive
Cl/C=C\C[N+]12CN3CN(CN(C3)C1)C2 | inactive
C=CC(=O)OCCCCO | inactive
CN1C(=O)NC(=O)C(C)(C2=CCCCC2)C1=O (stereo unspecified) | inactive
O=C(NC(=O)c1c(F)cccc1F)Nc1ccc(OC(F)(F)C(F)OC(F)(F)F)c(Cl)c1 (stereo unspecified) | inactive
COC(=O)c1cncn1C(C)c1ccccc1 (stereo unspecified) | 3.89 µM (active)
O=NN1CCCCCC1 | inactive
CCOP(=O)(OCC)Oc1ccc([N+](=O)[O-])cc1 | 1.61 µM (active) and 1.78 µM (active)
CCCCCCCCOC(=O)c1ccc(C(=O)OCCCCCCCC)c(C(=O)OCCCCCCCC)c1 | 80.6 µM (active)
II | 56.4 µM (active)
S=C=NCc1ccccc1 | 5.08 µM (active)
CCn1cc[n+](C)c1 | inactive and 40.3 µM (active) and 79.5 µM (active)
CCOP(O)OCC | inactive
CCBr | inactive
Cc1c(F)c(F)c(COC(=O)C2C(/C=C(\Cl)C(F)(F)F)C2(C)C)c(F)c1F (stereo unspecified) | 35.6 µM (active)
O=C(Nc1ccccc1)Nc1ccnc(Cl)c1 | 35.6 µM (active)
C=CC(=O)OCC(C)C | inactive
CC(C)(C)C(O)C(Oc1ccc(Cl)cc1)n1cncn1 (stereo unspecified) | 0.796 µM (active)
c1ccc(CN2CCNCC2)cc1 | inactive
CC/C(=N\OC/C=C/Cl)C1=C(O)CC(C2CCOCC2)CC1=O (stereo unspecified) | 70.9 µM (active)
CC(C)(CCl)C(=O)Cl | inactive
Cc1ccccc1CCl | inactive
C=CC[C@]1(O)CC[C@H]2[C@@H]3CCC4=CC(=O)CCC4=C3C=C[C@@]21C | 9.77 µM (active)
O=C(NCc1cccnc1)Nc1ccc([N+](=O)[O-])cc1 | 2 µM (active)

Molecular target: Cytochrome P450 2C9 (Homo sapiens) (UniProt P11712)
Assay: Cytochrome P450 Family 2 Subfamily C Member 9 (CYP2C9) small molecule antagonists: luciferase reporter qHTS assay (AID 1671198); also: nearly all actives have a fitted effect of over 50% in size
Conditions: P450-Glo CYP2C9 enzyme assay, luciferin luminescence; series mostly up to 115 µM
How it was run: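 CYP2C9 activity was measured with a P450-Glo proluciferin substrate. Enzyme–substrate mix was held with compound for 10 min at room temperature, then NADPH regeneration solution was added for 1 h at 37C. Luciferin product was read as luminescence.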

Chain of Cytochrome P450 2C9 (Homo sapiens) (P11712 whole entry, looked up): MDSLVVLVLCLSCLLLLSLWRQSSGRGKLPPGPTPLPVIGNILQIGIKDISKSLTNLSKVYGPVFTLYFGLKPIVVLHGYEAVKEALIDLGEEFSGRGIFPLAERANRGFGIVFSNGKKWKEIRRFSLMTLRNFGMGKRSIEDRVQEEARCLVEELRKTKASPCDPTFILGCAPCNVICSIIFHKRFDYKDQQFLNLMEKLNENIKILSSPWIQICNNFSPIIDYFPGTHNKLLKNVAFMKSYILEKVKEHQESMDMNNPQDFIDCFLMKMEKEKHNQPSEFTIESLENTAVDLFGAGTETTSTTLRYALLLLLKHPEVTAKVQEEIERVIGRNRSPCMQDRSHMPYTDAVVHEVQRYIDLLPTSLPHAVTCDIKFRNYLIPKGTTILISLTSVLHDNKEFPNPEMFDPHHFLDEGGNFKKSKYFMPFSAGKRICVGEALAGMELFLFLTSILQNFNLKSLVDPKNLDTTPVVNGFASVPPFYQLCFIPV

Structure (SMILES) | Potency
Cc1ccc2ccccc2c1 | inactive
C=CCOC(C)=O | 55.6 µM (active)
O=C1NCN(c2ccccc2)C12CCN(CCCOc1ccc(F)cc1)CC2 | inactive
CCOc1nc(F)cc2nc(S(=O)(=O)Nc3c(Cl)cccc3Cl)nn12 | 71 µM (active)
Cl/C=C\Cl | inactive
Cl/C=C\C[N+]12CN3CN(CN(C3)C1)C2 | inactive
C=CC(=O)OCCCCO | inactive
CN1C(=O)NC(=O)C(C)(C2=CCCCC2)C1=O (stereo unspecified) | inactive
O=C(NC(=O)c1c(F)cccc1F)Nc1ccc(OC(F)(F)C(F)OC(F)(F)F)c(Cl)c1 (stereo unspecified) | 19.5 µM (active)
COC(=O)c1cncn1C(C)c1ccccc1 (stereo unspecified) | 27.5 µM (active)
O=NN1CCCCCC1 | inactive
CCOP(=O)(OCC)Oc1ccc([N+](=O)[O-])cc1 | 64 µM (active)
II | 31.7 µM (active)
S=C=NCc1ccccc1 | 36 µM (active)
CCn1cc[n+](C)c1 | inactive and 32 µM (active)
CCOP(O)OCC | inactive
Cc1c(F)c(F)c(COC(=O)C2C(/C=C(\Cl)C(F)(F)F)C2(C)C)c(F)c1F (stereo unspecified) | 22.4 µM (active)
O=C(Nc1ccccc1)Nc1ccnc(Cl)c1 | 10 µM (active)
C=CC(=O)OCC(C)C | inactive
CC(C)(C)C(O)C(Oc1ccc(Cl)cc1)n1cncn1 (stereo unspecified) | 33.6 µM (active)
N#Cc1cc(I)c(O)c(I)c1 | 22.4 µM (active)
c1ccc(CN2CCNCC2)cc1 | inactive
CC/C(=N\OC/C=C/Cl)C1=C(O)CC(C2CCOCC2)CC1=O (stereo unspecified) | 31.7 µM (active)
CC(C)(CCl)C(=O)Cl | inactive
Cc1ccccc1CCl | inactive
C=CC[C@]1(O)CC[C@H]2[C@@H]3CCC4=CC(=O)CCC4=C3C=C[C@@]21C | 11 µM (active)
O=C(NCc1cccnc1)Nc1ccc([N+](=O)[O-])cc1 | 5.03 µM (active)
